# MgrA-DNA mod: modulators of Staphylococcus aureus MgrA DNA binding; inhibition, % (no concentration beside the values); hit rate 0.13% among 84,000; fluorescence polarization; AID 602314; in the data active means inhibition above about 30%, passing the limit was not always enough;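 further: 0% = protein plus DNA without compound and 100% = DNA alone without protein; higher means less MgrA bound to DNA so lower polarization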
# Starred values were filed as active, the others as inactive. Many of the other results were omitted from the sample, so hits are more common in it than they were.
SMILES,MgrA-DNA mod
O=[N+]([O-])c1ccc(N2CCCC2)c2nonc12,52*
CN1CCN(c2nc3c(c(=O)[nH]2)CCCC3)CC1,-1
C[C@]12CC3SC3C[C@@H]1CC[C@@H]1[C@@H]2CC[C@]2(C)[C@@H](O)CC[C@@H]12 (stereo not given in full),1
CCOC(=O)C1=C(N)Oc2c(c(C)nn2-c2ccccc2)C12C(=O)N(C)c1ccccc12 (stereo not given),1
Cc1cc(OC(=O)N(C)C)nc(-c2ccc(F)c(Cl)c2)n1,0
O=C1NC(=S)N(c2ccc(Br)cc2)C(=O)/C1=C\c1ccc(-c2ccccc2C(=O)O)o1,16
O=C(O)C(O)(c1ccc(Br)cc1)c1ccc(Br)cc1,2
Clc1cccc(NC2=NCCS2)c1Cl,0
CCN1C(=O)NC(=O)/C(=C\c2cn(CC(=O)N3CCCCC3C)c3ccccc23)C1=O (stereo not given),15
CCOC(=O)C1CCN(/C=C2/C(=O)NC(=O)N(Cc3ccco3)C2=O)CC1,29*
CN1CCN(c2ccc(C(F)(F)F)cc2NO)CC1,0
CC[n+]1c(-c2ccccc2)c2cc(N)ccc2c2ccc(N)cc21,58*
CCc1[o+]c(-c2ccc(OC)cc2)cc2cc(OC)c(OC)cc12,-3
CC1OP(=S)(C(Nc2ccccc2)c2ccccc2)OC1C (stereo not given),-4
C=C(C)[C@@H]1[C@H]2OC(=O)[C@@H]1[C@]1(O)C[C@H]3O[C@]34C(=O)OC2[C@]14C (stereo not given in full),4

# Source: PubChem BioAssay
